Screening results as filed in PubChem.
ASK1 inh = human ASK1 kinase inhibition, primary screen; Q99683; AlphaScreen MKK6 phosphorylation by ASK1, luminescence; inhibition, % at 7.44 µM; 22,000 tested, 0.99% active; AID 1159602; in the data active means inhibition above about 35%;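 further: 0% = median of compound wells and 100% = no enzyme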
ULK1 inh = blocks human autophagy kinase ULK1; O75385; AlphaScreen Atg13 phosphorylation by ULK1, luminescence; inhibition, % at 5.96 µM; 30,000 tested, 1.9% active; in the data active means inhibition above about 43%;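 further: 0% = median of compound wells and 100% = no enzyme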
The depositor's hits bear a star. This is a sample that favours compounds with a hit; in the whole collection about 2.4% have one here.

Screening COc1cc(Nc2nc(-c3ccc(N4CCOCC4)nc3)ncc2C)cc(OC)c1OC returned ASK1 inh 8.6 and ULK1 inh 88.7*.
Screening CN(C)Cc1cnc(Nc2ccc(N3CCOCC3)cc2)cc1Nc1ccccc1C#N returned ASK1 inh 12.8 and ULK1 inh 5.4.
For COCCOC(=O)C1=C(C)NC(=S)NC1c1ccccc1OC(F)F (configuration not stated) the results were ULK1 inh 7.3.
`COc1cc2nc(Nc3cccnc3)nc(Nc3cc(OC)c(OC)c(OC)c3)c2cc1OC` gave ASK1 inh 13.2 and ULK1 inh -6.6.
`CCCNc1nc(Nc2cc(OC)c(OC)c(OC)c2)nc2nc[nH]c12` gave ASK1 inh -41.2 and ULK1 inh 59.0*.
Screening O=C(NCc1ccccc1)c1ccc2nc(Nc3ccccc3)sc2c1 returned ASK1 inh -9.9 and ULK1 inh -1.5.
Screening c1cc(Nc2cc(Nc3ccc4c(c3)OCO4)ncn2)ncn1 returned ASK1 inh 23.2 and ULK1 inh 60.2*.
`Cc1ncn(-c2ccc(Nc3nccc(-c4ccc(NS(C)(=O)=O)cc4)n3)cc2)n1` gave ASK1 inh 6.1 and ULK1 inh 56.8*.
Screening CC(C)n1c(Nc2ccncc2)nc2c(Nc3ccccc3)ncnc21 returned ASK1 inh -1.8 and ULK1 inh -4.7.
CC(C)(C)OC(=O)N[C@H]1CCCN(c2nccc(-c3ccc(S(C)(=O)=O)cc3)n2)C1 was read as ASK1 inh -10.7 and ULK1 inh -7.9.
Screening COc1ccc(-c2cccc(C(=O)NCCN3CCOCC3)c2)cn1 returned ASK1 inh 4.3 and ULK1 inh -2.6.
`COC(=O)c1sc(SC)nc1Nc1ccnc(Nc2cc(OC)ccc2OC)c1` gave ASK1 inh 13.4 and ULK1 inh -2.0.
`CN(C)CC(=O)Nc1cccc(CNC(=O)Nc2ccc(-c3cn[nH]c3)cc2)c1` gave ASK1 inh 11.8 and ULK1 inh 95.5*.
Screening CN1CCN(c2ncn(-c3ccc(Nc4ncc(F)c(-c5cc(F)cc(N6CCOCC6)c5)n4)cc3)n2)CC1 returned ASK1 inh 7.9 and ULK1 inh 7.3.
Cc1ncn(-c2ccc(Nc3ncc4cccc(-c5ccccn5)c4n3)cc2)n1 was read as ASK1 inh -30.5 and ULK1 inh 53.3*.
Screening CN(C)c1cccc(Nc2cc(C(=O)NCCCN3CCCC3=O)c3ccccc3n2)c1 returned ASK1 inh -7.5 and ULK1 inh 16.7.
Screening c1ccc(CN2CCC(Nc3nc(Nc4cnccn4)nc4c3ncn4-c3ccsc3)CC2)cc1 returned ASK1 inh 3.1 and ULK1 inh 4.3.
CC(=O)Nc1ccc(Nc2nc(-c3c(C)nn(C)c3C)ncc2C)cc1 was read as ASK1 inh 1.6 and ULK1 inh 8.4.
NC(=O)c1ccc(-c2ncc(C(=O)Nc3ccccc3)s2)cc1 was read as ASK1 inh 8.8 and ULK1 inh -10.4.
CNC(=O)c1ccccc1Nc1nc(Nc2ccc(N3CCOCC3)c(Cl)c2)ncc1Cl was read as ASK1 inh -26.8 and ULK1 inh 58.1*.
`CNS(=O)(=O)c1ccccc1Nc1cc(Nc2cc(-c3cncnc3)nc(C)n2)ncc1C(F)(F)F` gave ASK1 inh 14.2 and ULK1 inh 72.8*.
`CNC(=O)c1ccccc1Nc1cc(Nc2ccc(N3CCC(N(C)C)C3)cc2OC)ncc1C#N` (configuration not stated) gave ASK1 inh 24.0 and ULK1 inh 90.9*.
CCN(CC)c1nc(NCCc2ccc(O)cc2)nc(NCc2ccc3c(c2)OCO3)n1 was read as ASK1 inh 10.2 and ULK1 inh -23.0.
CC(=O)Nc1ccc(Nc2nc(Cl)nc3c2ncn3C(C)C)cc1 was read as ASK1 inh -19.4 and ULK1 inh 47.2*.
Screening O=C(c1cccc(C(F)(F)F)c1)N1CCc2nc3ccccn3c(=O)c2C1 returned ULK1 inh -1.7.
Screening Cc1ncn(-c2ccc(Nc3ncc4cccc(-c5cn[nH]c5)c4n3)cc2)n1 returned ASK1 inh 8.4 and ULK1 inh 44.3*.
Screening CC(C)N(CCNc1nc(-c2ccc(C(N)=O)cc2)nc2nc[nH]c12)C(C)C returned ASK1 inh -6.8 and ULK1 inh -6.1.
Cn1nnc(-c2ccc(Nc3nccc(-c4ccc5nc(C6CC6)[nH]c(=O)c5c4)n3)cc2)n1 was read as ASK1 inh -21.8 and ULK1 inh 44.4*.
Screening Cn1cc(-c2ccc3cnc(Nc4ccccc4)cc3c2)cn1 returned ASK1 inh -29.6 and ULK1 inh 65.7*.
For COc1cc(N2CCOCC2)ccc1Nc1cc(Nc2ccccc2-c2ncco2)c(C(F)(F)F)cn1 the results were ASK1 inh 20.0 and ULK1 inh 31.3.
`CC(C)N1CCN(c2ncn(-c3ccc(Nc4ncc5ccc(-c6cnn(C)c6)c(Cl)c5n4)cc3)n2)CC1` gave ASK1 inh -16.3 and ULK1 inh 91.0*.
For NC(=O)c1ccccc1Nc1nc(Nc2ccc(N3CCOCC3)c(F)c2)ncc1Cl the results were ASK1 inh -65.2 and ULK1 inh 72.3*.
For Cc1cnc(-c2ccc(N3CCOCC3)nc2)nc1Nc1ccc(Oc2ccccc2)cc1 the results were ASK1 inh 1.7 and ULK1 inh -7.5.
For COc1cc(Nc2ccnc(N3CCOCC3)n2)cc(OC)c1OC the results were ASK1 inh 2.9 and ULK1 inh 9.2.
Screening CC(=O)Nc1ccc(Nc2cc(Nc3ccncc3)nc(N)n2)cc1 returned ASK1 inh -0.9 and ULK1 inh 2.2.
`COc1cc(Nc2nc(Nc3ccc(-n4ccnc4)cc3)ncc2C)cc(OC)c1OC` gave ASK1 inh 12.3 and ULK1 inh 59.8*.
COc1ccc(C(=O)CSc2nnc3n2CCN3c2ccccc2)cc1 was read as ULK1 inh 3.4.
`COc1ccc(-c2ncc(C)c(Nc3ccccc3)n2)cn1` gave ASK1 inh 10.8 and ULK1 inh -23.8.
`CCCNc1nc(-c2ccc(OC)nc2)ncc1C` gave ASK1 inh 15.3 and ULK1 inh -22.2.
Screening c1nc2nc(N3CCN(Cc4ccc5c(c4)OCO5)CC3)nc(Nc3ccc(N4CCOCC4)cc3)c2[nH]1 returned ASK1 inh 21.7 and ULK1 inh 26.3.
CNC(=O)c1ccccc1Nc1cc(Nc2ccc(OC3CCN(C)CC3)cc2OC)ncc1C(F)(F)F was read as ASK1 inh 10.0 and ULK1 inh 94.8*.
For O=C(Cc1cn(-c2ccc(N3CCN(c4ccccn4)CC3)nn2)c2ccccc12)NCCCN1CCCC1=O the results were ASK1 inh -8.5 and ULK1 inh 17.9.
Screening CCN(CC)c1nc(NCc2ccc3c(c2)OCO3)nc(Nc2ccccc2)n1 returned ASK1 inh 7.4 and ULK1 inh -2.1.
NC(=O)c1ccccc1Nc1nc(Nc2ccc(N3CCOCC3)cc2F)ncc1Cl was read as ASK1 inh -80.9 and ULK1 inh 82.9*.
COc1cc(Nc2cc(NC3CCC(O)CC3)nc(N)n2)cc(OC)c1OC (configuration not stated) was read as ASK1 inh -5.4 and ULK1 inh -4.0.
For O=C1Cc2cc(NC(=O)c3ccc(Br)cc3)ccc2N1 the results were ULK1 inh -13.7.
NC(=O)c1ccccc1Nc1cc(NC(=O)Cc2ccc(F)c(F)c2)ncc1C(F)(F)F was read as ASK1 inh -21.0 and ULK1 inh 19.4.
For NS(=O)(=O)c1ccc(Nc2nccc(-c3ccccc3)n2)cc1 the results were ASK1 inh 7.8 and ULK1 inh 6.6.
